An excerpt weighted towards active compounds, which were near 2.3% of everything screened.
CHRM1 agonist – human M1 muscarinic receptor agonism; P11229; CHO-K1 hM1, Fluo-8 calcium fluorescence, agonist mode; 0% DMSO, 100% acetylcholine EC100; activation, % at 3 µM; 360,000 compounds, 0.33% hits;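 active means activation above the run's mean compound activation plus 3 SD, cut at about 16% in these data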;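 further: peak over basal fluorescence ratio within a 140 s kinetic read after compound addition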
Target sequence (P11229 whole entry, looked up): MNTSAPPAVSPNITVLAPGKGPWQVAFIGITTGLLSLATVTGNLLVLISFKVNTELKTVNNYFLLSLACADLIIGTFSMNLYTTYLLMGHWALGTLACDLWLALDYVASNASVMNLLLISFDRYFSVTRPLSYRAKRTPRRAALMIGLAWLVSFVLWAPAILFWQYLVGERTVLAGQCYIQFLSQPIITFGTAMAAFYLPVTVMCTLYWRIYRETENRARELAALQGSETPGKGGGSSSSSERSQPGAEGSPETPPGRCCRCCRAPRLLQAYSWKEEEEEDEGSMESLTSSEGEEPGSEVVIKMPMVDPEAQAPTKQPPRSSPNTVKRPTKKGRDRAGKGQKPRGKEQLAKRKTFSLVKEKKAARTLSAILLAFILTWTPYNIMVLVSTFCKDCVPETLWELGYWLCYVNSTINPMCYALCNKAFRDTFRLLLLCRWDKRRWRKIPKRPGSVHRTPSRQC
CHO-K1 Ca antag – M1 antagonist counterscreen hit in parental CHO-K1 cells. ATP-induced calcium, Fluo-8 fluorescence. inhibition, % at 3 µM. AID 602250. 360,000 compounds, 0.6% hits;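 active means inhibition above a per-plate cutoff, the plate's mean sample inhibition plus 3 SD, cut at about 24% in these data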;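 further: 0% = DMSO plus EC80 ATP and 100% = DMSO alone without ATP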
CHRM1 PAM – potentiates human M1 receptor response to acetylcholine | P11229 | CHO-K1 hM1, Fluo-8 calcium fluorescence, ACh EC20; 0% = ACh EC20, 100% = maximal ACh | activation, % at 3 µM | 360,000 compounds, 0.088% hits; in the data active means activation above about 19%, passing the limit was not always enough
CHO-K1 Ca ag – M1 agonist counterscreen hit in parental CHO-K1 cells | Fluo-8 calcium fluorescence; scaled to maximal ATP response, vehicle zero | activation, % at 3 µM | 360,000 compounds, 0.48% hits | AID 602248; in the data active means activation above about 15%;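 further: untransfected CHO-K1 host cells lacking M1 receptor as counterscreen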
M1 PAM parental – M1 PAM counterscreen hit in parental CHO-K1 cells; ATP EC20, Fluo-8 calcium fluorescence; 0% at ATP EC20, 100% at ATP max; activation, % at 3 µM; 360,000 compounds, 0.02% hits; AID 602247;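 active means activation above the run cutoff, the mean activation of all test compounds plus 3 SD, cut at about 40% in these data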;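 further: peak over basal fluorescence ratio in a 140 s read after ATP addition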
CHRM1 antagonist – human CHRM1 antagonism. P11229. CHO-K1 hM1, Fluo-8 calcium fluorescence, ACh EC80 antagonist. inhibition, % at 3 µM. 360,000 compounds, 1.3% hits. AID 588852;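 active means percent inhibition above its own plate's cutoff, namely the mean of that plate's compound wells plus 3 SD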;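 further: peak over basal fluorescence ratio during 140 s after agonist addition; 0% = ACh EC80 plus DMSO and 100% = DMSO alone without agonist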
* marks the source's active call; other numbers are inactive results; . = not tested or not shown.

SMILES	CHRM1 agonist	CHO-K1 Ca antag	CHRM1 PAM	CHO-K1 Ca ag	M1 PAM parental	CHRM1 antagonist
Cn1nc([N+](=O)[O-])nc1Oc1ccc(C(C)(C)C)cc1	-9.6	-2.8	5.8	-0.1	13.3	-9.1
CCOC(=O)n1c(=O)oc2ccc(Cl)cc21	0.2	29.2*	-1.7	-0.2	-6.0	-5.3
O=Cc1cc(Cl)ccc1OCCN1CCC(Cc2ccccc2)CC1	-7.0	-4.8	-25.4	3.4	22.1	54.7*
Cc1cccc(C)c1NC(=O)NC1(C(=O)NCc2ccncc2)CCCCC1	-1.3	-1.7	12.4	0.3	14.0	-12.6
CN(C)S(=O)(=O)c1ccc2oc(SCC(=O)c3c(N)n(C4CC4)c(=O)[nH]c3=O)nc2c1	-4.1	-15.0	-3.2	20.4*	9.9	11.5
CC(=O)Nc1ccc(NC(=O)C2CCCCN2S(=O)(=O)c2ccc(C(C)(C)C)cc2)cc1 (stereo not drawn)	-2.9	-3.6	-13.2	7.5	-4.0	18.7
CN(C)CCOC1c2ccccc2CCc2ccc3ccccc3c21 (stereo not drawn)	-5.3	-13.5	-23.7	4.7	21.6	53.0*
Cc1c(OCC(=O)N(C)C)ccc2c3c(c(=O)oc12)CCCCC3	-9.2	25.2*	-12.8	0.7	-12.8	12.5
CCN1CCN(c2ncc(C(=O)N3CCN(c4ccccc4OC)CC3)c3ccccc23)CC1	-7.0	-2.8	-22.6	-0.2	11.8	21.1*
CN(C)CCOc1ccccc1-c1ccccc1	-6.2	1.8	-20.6	0.1	3.7	44.7*
CCN(CC)c1ccc(S(=O)(=O)N2CCOCC2)cc1NC(=O)COC(=O)/C=C/c1ccco1	-4.3	-14.1	-7.1	5.1	8.5	13.3
CCCCNC(=O)C[C@@H]1C[C@@]2(C(=O)OCC)CCC=C2N(CCC2=CCCCC2)C1=O	.	-19.1	.	-0.2	8.8	.
CC(CC(=O)N(C)c1c(N)n(Cc2ccccc2)c(=O)[nH]c1=O)c1ccccc1 (stereo not drawn)	-1.1	14.2	-9.9	-0.1	-25.7	27.5*
CC(C)c1ccc(CCNC(=O)c2cccc(S(=O)(=O)N3CCN(C)CC3)c2)cc1	3.3	-2.2	-2.0	16.3*	9.6	-2.1
Cn1cc(-c2coc3c(C(=O)NCc4cccc(Cl)c4)cccc23)cn1	-0.3	-10.3	-1.6	4.3	5.5	-7.5
O=C(COC(=O)c1ccc(S(=O)(=O)N2CCCC2)cc1)Nc1cccc(Br)c1	-4.0	-5.0	-17.2	2.0	-17.4	28.7*
CC1(C(=O)Nc2cnc3ccccc3c2)CCN1Cc1ccc2ccccc2c1 (stereo not drawn)	-5.9	-14.1	-11.6	3.2	31.0	12.7
Nc1nc(N2CCN(c3ccccn3)CC2)nc2ccccc12	-8.6	7.5	-28.5	1.1	-23.1	36.5*
O=C(Nc1ccc(N2CCOCC2)cc1)c1cccc(S(=O)(=O)N2CCCCC2)c1	-2.5	-9.7	-7.2	1.7	11.4	-24.7
Cc1ccccc1-n1nnnc1SCC(N)=O	-2.3	-12.8	4.0	0.6	23.8	-15.8
OCCN1CCN(CC(O)COc2ccc(C34CC5CC(CC(C5)C3)C4)cc2)CC1 (stereo not drawn)	-5.0	-1.7	3.0	1.2	17.9	3.0
CC(C)Cc1ccc(C(C)C(=O)Nc2cccnc2)cc1 (stereo not drawn)	13.2	4.7	-14.8	15.6*	6.8	32.1*
CC(C)C(=O)Nc1nnc(NC(=S)Nc2ccccc2)s1	-6.9	-1.9	9.1	19.2*	9.5	-2.9
Cc1ccccc1NC(=O)c1cccc(S(=O)(=O)N2CCCCC2)c1	-0.8	-13.5	0.6	1.3	1.5	-8.2
COc1cccc(CC2(CO)CCN(Cc3ccc(NC(C)=O)cc3)CC2)c1	-5.5	-4.2	-9.0	0.5	11.0	16.4
Cc1cc(C(=O)CN2C(=O)NC(C)(c3ccc(F)c(F)c3)C2=O)c(C)n1C1CC1 (stereo not drawn)	22.1*	-2.2	4.9	11.9	21.2	-6.9
Cc1ccccc1N1CCN(CCCN2C(=O)CC(=C(c3ccccc3)c3ccccc3)C2=O)CC1	-5.1	-14.1	-20.4	-0.2	17.8	95.2*
